GalR3 antag = antagonists of human GalR3; O60755; HEK293 GalR3-CNG cAMP membrane potential fluorescence; galR3 body fused to GalR1 C-terminus; inhibition, % at 3 µM; 0.44% of 360,000 active;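 active means inhibition above the screen-wide average plus 3 SD, cut at about 13% in these data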;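 further: forskolin and galanin both at EC90 stimulate the cells; cAMP rise reported by CNG channel membrane potential dye signal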
Target sequence (O60755 1-299 limits assumed): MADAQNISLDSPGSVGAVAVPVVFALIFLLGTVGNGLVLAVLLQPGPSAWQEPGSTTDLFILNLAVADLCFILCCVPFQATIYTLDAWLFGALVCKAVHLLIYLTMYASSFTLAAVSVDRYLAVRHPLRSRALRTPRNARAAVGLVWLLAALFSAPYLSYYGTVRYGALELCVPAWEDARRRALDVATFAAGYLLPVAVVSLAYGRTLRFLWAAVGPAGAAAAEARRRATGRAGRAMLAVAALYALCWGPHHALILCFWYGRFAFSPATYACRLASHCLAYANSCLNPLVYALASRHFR
Hsp70 act = transcriptional activators of Hsp70. 0.04% of 200,000 active. HeLa Hsp70 promoter luciferase reporter, luminescence; scaled: vehicle 0, proteasome-inhibitor control 100%. activation, % at 10 µM;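 active means activation above the mean across all tested compounds plus 3 SD, cutoff set per campaign, cut at about 5.5% in these data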
GAA850 FXN act = frataxin GAA850 promoter activation. HEK293 lucGAA850 FXN promoter luciferase reporter, 24 h; percent of 10 µM SAHA response. activation, % at 6 µM. 0.56% of 360,000 active;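 active means activation above the average of all compounds screened plus 3 SD, cutoff fixed separately per campaign, cut at about 7.5% in these data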
HIF activator = HIF pathway transcriptional activation | AID 1910 | activation, % at 7.5 µM (by protocol) | 0.32% of 300,000 active | U2OS HRE-luciferase reporter, luminescence; normalized: DMSO 0%, desferrioxamine 100%;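 active means mean activation of at least 10% of the iron chelator positive control signal, with at least half of replicates also reaching 10%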
SMARCA2 activ = activators of SMARCA2 function; MG213 cells, MMTV-luciferase reporter, dexamethasone, overnight; activation, % at 9.1 µM; 1% of 370,000 active; AID 652017; in the data active means activation above about 7.8%
SMARCA2 conf = SMARCA2 activation, confirmation screen; shares compounds with SMARCA2 activ; MG213 cells, MMTV-luciferase with dexamethasone, luminescence, overnight; MG213 cells expressing E1A, Rb sequestered; DMSO wells 0%, reference activator 100%; AID 652260; activation, % at 9.1 µM; 30% of 3,500 active;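 active means activation above its plate's cutoff, the mean activation of tested wells plus 3 SD, cut at about 7.9% in these data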
VP16 Luc act = counter-screen for SMARCA2 activators: GAL4-VP16 luciferase reporter activation | shares compounds with SMARCA2 activ | activation, % at 9.1 µM | 41% of 3,500 active | HEK293 GAL4-VP16 pG5luc reporter, luciferase luminescence; scaled: DMSO wells 0%, SAHA wells 100%;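 active means activation above the solvent-only control well mean plus 3 SD, averaged across control plates, cut at about 5.2% in these data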
Large screens that a line does not name were inactive (follow-up assays come after a bar, where shown). Rows were chosen to be rich in hits. Some 2.2% of all compounds tested hit in one or more screens of this group.

NS(=O)(=O)c1ccc(N/N=C/c2cn(-c3ccccc3)nc2-c2cccs2)cc1	SMARCA2 activ 9.6 | SMARCA2 conf 9.2 | VP16 Luc act inactive
CCC(C(=O)Nc1cnccn1)c1ccccc1 (stereo not given)	none
CC1CCN(C(C)C(=O)Nc2ccccc2-c2ccccc2)CC1 (stereo not given)	none
N#Cc1c2n(c3c(=O)[nH]cnc13)CCCC2	SMARCA2 activ 9.3 | SMARCA2 conf inactive | VP16 Luc act inactive
CN(C(=O)c1ccco1)c1nc(-c2ccc(F)cc2)cs1	SMARCA2 activ 9.3 (no result: Hsp70 act) | SMARCA2 conf 8.0 | VP16 Luc act 7.6
Cc1ccc(/C=N/NC(=O)Nc2ccccc2)o1	SMARCA2 activ 8.2 | SMARCA2 conf 12 | VP16 Luc act 10
COc1ccc(NC(=O)CSc2c3c(nc4cc(Cl)ccc24)CCCC3)cc1OC	SMARCA2 activ 9.4 | SMARCA2 conf inactive | VP16 Luc act inactive
O=[N+]([O-])c1ccc(C=CC=Cc2ccccc2)cc1	none (no result: Hsp70 act, HIF activator)
Cc1cc(NS(=O)(=O)c2ccc(NC(=O)CSc3nnc(-c4ccncc4)n3-c3ccccc3)cc2)nc(C)n1	none (no result: GalR3 antag, Hsp70 act, GAA850 FXN act, HIF activator)
Nc1nc(N)c2sc3nc4c(cc3c2n1)CCC4	SMARCA2 activ 8.1 | SMARCA2 conf 11 | VP16 Luc act 5.1
COc1ccc(-c2nnc(SCc3c(F)cccc3F)n2N)cc1	none (no result: GalR3 antag, Hsp70 act, GAA850 FXN act, HIF activator)
COc1cccc(-c2nc(N3CCN(C)CC3)c3ccccc3n2)c1O	SMARCA2 activ 19 (no result: Hsp70 act) | SMARCA2 conf 19 | VP16 Luc act inactive
COC(=O)[C@]12C[C@H](CC(=O)NCc3cccs3)C(=O)N(Cc3cccc4ccccc34)C1=C[C@H](C(C)C)O[C@@H]2C1CC1	none (no result: GalR3 antag, Hsp70 act, GAA850 FXN act, HIF activator)
COc1cc2nc(C3CCC3)nc(N3CCN(c4ccccc4OC)CC3)c2cc1OC	SMARCA2 activ 9.4 | SMARCA2 conf inactive | VP16 Luc act inactive
Cc1occc1C(=O)N/N=C/c1ccccc1[N+](=O)[O-]	SMARCA2 activ 8.2 (no result: Hsp70 act) | SMARCA2 conf inactive | VP16 Luc act 9.0
COc1ccc(OC)c(/C=C/c2ccc3cccc(O)c3n2)c1	SMARCA2 activ 9.1 (no result: Hsp70 act) | SMARCA2 conf inactive | VP16 Luc act 13
CC1(C(=O)NCCN2CCOCC2)C=CC2(CCCCC2)N1C(=O)c1ccccc1 (stereo not given)	SMARCA2 activ 8.7 | SMARCA2 conf inactive | VP16 Luc act inactive
C/C(NC(=O)c1ccccc1)=C1/C(=O)CC2C1C2(C)C (stereo not given)	SMARCA2 activ 8.0 | SMARCA2 conf 19 | VP16 Luc act inactive
O=C(c1cc(COc2c(F)cccc2F)on1)N1C[C@H]2CC[C@H]1C2	SMARCA2 activ 10.0 (no result: Hsp70 act) | SMARCA2 conf 11.2 | VP16 Luc act 11.2
COc1ccc(OCC(O)CN2CCN(Cc3ccc4c(c3)OCO4)CC2)cc1 (stereo not given)	none
COc1ccc(C(NC(C)=O)c2cc(Cl)c3cccnc3c2O)cc1OC (stereo not given)	none
O=C(N[C@@H](Cc1cccnc1)C(=O)N1CCC[C@H]1C(=O)NCCc1ccccc1Cl)C1CC1	none (no result: Hsp70 act, GAA850 FXN act, HIF activator)
CCC(=O)N1CCc2cc(Br)c(S(=O)(=O)NC3CCN(Cc4ccccc4)CC3)cc21	none (no result: GalR3 antag, Hsp70 act, GAA850 FXN act, HIF activator)
O=C(Nc1ccccc1)Nc1ccc2ncoc2c1	SMARCA2 activ 13 | SMARCA2 conf inactive | VP16 Luc act 7.3
CCn1c2ccc(Cl)cc2c2nc3ccccc3nc21	none (no result: GAA850 FXN act)
O=C(CCCc1ccccc1)Nc1ccc2c(c1)OCCO2	SMARCA2 activ 9.3 | SMARCA2 conf inactive | VP16 Luc act 8.8
CCN(CC)c1ccc(/C=N/NC(=O)c2ccoc2C)cc1	SMARCA2 activ 11 (no result: Hsp70 act) | SMARCA2 conf inactive | VP16 Luc act 11
CCNC(=O)Nc1ccc2c(c1)C(=O)N(C)[C@H]1CC[C@H](CC(=O)N[C@H](C)c3ccccc3)O[C@@H]1CO2	none (no result: GalR3 antag, Hsp70 act, GAA850 FXN act, HIF activator)
Cc1cccc(NC(=O)/C(C#N)=C/c2ccccc2O)n1	SMARCA2 activ 12 (no result: Hsp70 act) | SMARCA2 conf inactive | VP16 Luc act 6.7
c1csc(-c2nc(-c3ccc(-c4ccon4)s3)no2)c1	SMARCA2 activ 8.9 (no result: Hsp70 act) | SMARCA2 conf inactive | VP16 Luc act 9.7
C#CCCC(=O)O[C@H]1CCC[C@@]2(C(=O)N(Cc3ccccc3)c3ccccc32)[C@H]1NC(=O)CCc1ccccc1	none (no result: GalR3 antag, Hsp70 act, GAA850 FXN act, HIF activator)
COc1ccccc1/C=C/c1nc2ccccc2c(=O)o1	SMARCA2 activ 10 (no result: Hsp70 act) | SMARCA2 conf inactive | VP16 Luc act 12
CC(=O)N1CCc2cc(S(=O)(=O)NCCC(=O)NCc3ccc(Cl)cc3)ccc21	none (no result: GalR3 antag, Hsp70 act, GAA850 FXN act, HIF activator)
CCOc1cc(/C=N/Nc2cccc(C(=O)O)c2)ccc1OC(=O)c1ccccc1	SMARCA2 activ 11 | SMARCA2 conf inactive | VP16 Luc act 18
OCCC1CN(Cc2nc(-c3ccccc3)cs2)CCN1C1CCCC1 (stereo not given)	none
COC(=O)c1ccc2c(c1)C(=O)/C(=C/c1ccc(C)cc1)O2	none
CN(C)c1ccc(C(=O)NC2CCCCN(Cc3cccc(Cl)c3)C2=O)cc1 (stereo not given)	none (no result: GalR3 antag, Hsp70 act, GAA850 FXN act, HIF activator)
C[C@@H]1CN(c2ccc(N3CCNC[C@@H]3C)cc2C#N)CCN1Cc1ccccc1	none (no result: Hsp70 act, GAA850 FXN act, HIF activator)
COc1ccc2c(c1)CCCN2C(=O)C1CCCN(S(=O)(=O)c2ccc(C(C)(C)C)cc2)C1 (stereo not given)	none (no result: GalR3 antag, Hsp70 act, GAA850 FXN act, HIF activator)
O=C(CC1CC2CCC1C2)NC1CCCCCCC1 (stereo not given)	SMARCA2 activ 9.5 (no result: Hsp70 act) | SMARCA2 conf inactive | VP16 Luc act inactive
O=C(CSc1nnc(-c2cccnc2)n1Cc1ccco1)Nc1ccc(Cl)c(Cl)c1	none (no result: GalR3 antag, Hsp70 act, GAA850 FXN act, HIF activator)
CNc1nc(N)c([N+](=O)[O-])c(Nc2cccc(Cl)c2)n1	SMARCA2 activ 8.3 (no result: Hsp70 act) | SMARCA2 conf inactive | VP16 Luc act inactive
O=C(Nc1sc2c(c1C(=O)O)CCC2)c1ccco1	SMARCA2 activ 9.1 | SMARCA2 conf inactive | VP16 Luc act inactive
O=C(CN1C(=O)CSc2ccccc21)NC1CCCC1	SMARCA2 activ 8.3 | SMARCA2 conf inactive | VP16 Luc act inactive
CN1Cc2nnn(CC3CCCCC3)c2-c2ccccc2S1(=O)=O	SMARCA2 activ 8.2 (no result: GalR3 antag, Hsp70 act, GAA850 FXN act, HIF activator) | SMARCA2 conf inactive | VP16 Luc act inactive
CCCCC(=O)N(Cc1ccccc1)c1ccccc1C(=O)Nc1cc(OC)ccc1OC	none (no result: GalR3 antag, Hsp70 act, GAA850 FXN act, HIF activator)
c1ccc(-c2csc(CN3CCCCC3)n2)cc1	SMARCA2 activ 14 (no result: Hsp70 act, HIF activator) | SMARCA2 conf 8.1 | VP16 Luc act 15
CC(=O)N1CCn2c3ccc(C)cc3c3cccc1c32	SMARCA2 activ 8.4 | SMARCA2 conf inactive | VP16 Luc act inactive
Cc1cccc(CS(=O)(=O)c2nnc([C@H](Cc3ccccc3)NC(=O)OC(C)(C)C)o2)c1	none (no result: GalR3 antag, SMARCA2 activ)
Cn1nc2c3ccccc3n(Cc3ccccc3)c2nc1=S	SMARCA2 activ 9.1 (no result: Hsp70 act) | SMARCA2 conf 10 | VP16 Luc act inactive
